High-throughput results from PubChem BioAssay.
The list is not random: actives were taken first. Their share in the collection is about 4.1%.
hcDAF-12 act: activates DAF-12 receptor from parasite H. contortus. HEK293 hcDAF-12 lit1-tk-luc reporter, luminescence; 0% DMSO, 100% Δ7-dafachronic acid. activation, % at 6.8 µM. 370,000 tested, 1.4% active;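 active means activation above the mean of all tested compounds plus 3 SD, cut at about 5.5% in these data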
hgDAF12 agonist: hgDAF-12 agonism, primary luciferase screen | HEK293 GAL4-hgDAF12 UAS-luciferase reporter, agonist luminescence; normalized to butyrate control | activation, % at 6.8 µM | 370,000 tested, 1.8% active;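 active means activation above a cutoff set at the mean of all screened compounds plus 3 SD, cut at about 10% in these data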
ssDAF-12 act: activators of S. stercoralis DAF-12 nuclear receptor | activation, % at 6.8 µM | 370,000 tested, 1% active | HEK293 ssDAF-12/GRIP1 lit1-tk-luc reporter, luminescence; % of 3 µM dafachronic acid response | AID 652126;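 active means activation above the mean over all tested compounds plus 3 SD, cut at about 0.9% in these data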
PolyA inhibitor: blocks polyadenylation in yeast reporter cells. S. cerevisiae SKY197-pL101 polyadenylation reporter, beta-gal luminescence; efflux-impaired pdr1/pdr3 knockout yeast; score 100 = 6 SD above DMSO. activity score, % at 12 µM. 300,000 tested, 0.02% active. AID 1875;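 active means lowest replicate activity score at least 50, where 100 means six control SD above control mean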;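 further: yeast exposed to compound for 9 h at 30 °C; higher score means more reporter readthrough which indicates perturbed polyadenylation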
DAX1 inh-1: inhibitors of DAX1 repression of SF-1 activated StAR promoter; HEK293T StAR-luciferase reporter, SF-1/DAX-1 repression relief; inhibition, % at 6.8 µM; 370,000 tested, 1.1% active;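 active means inhibition above the mean over all tested compounds plus 3 SD, cut at about 3.6% in these data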;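 further: higher inhibition means more luminescence from relief of DAX-1 repression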
DAX1 inh-2: NR0B1 (DAX1) inhibition; P51843; HEK293 Gal4-DAX1 luciferase reporter, luminescence; inhibition, % at 6.75 µM; 340,000 tested, 0.99% active; AID 504766;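 active means inhibition above the mean over all tested compounds plus 3 SD, cut at about 4.2% in these data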;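 further: inhibition shows as a rise in luminescence from relieved DAX1 repression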
Target sequence (P51843 207-470 limits assumed): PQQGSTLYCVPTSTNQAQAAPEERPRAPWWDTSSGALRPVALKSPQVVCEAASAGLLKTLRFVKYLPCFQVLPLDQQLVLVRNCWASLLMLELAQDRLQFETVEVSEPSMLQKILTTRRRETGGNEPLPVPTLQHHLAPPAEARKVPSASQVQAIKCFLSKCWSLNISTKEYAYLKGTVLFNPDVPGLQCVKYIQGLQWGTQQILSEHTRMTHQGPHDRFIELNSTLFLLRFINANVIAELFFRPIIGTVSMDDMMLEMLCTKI
LXR ag: LXR-beta agonism as hcDAF-12 counter-screen; activation, % at 6.8 µM; shares compounds with hcDAF-12 act; HEK293 Gal4-LXR tk-luc reporter, luminescence, 24 h; normalized: DMSO 0%, positive control 100%; 3,400 tested, under 10 active;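 active means mean percent activation of the reporter above a cutoff set as the average over tested compounds plus their standard deviation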
Target sequence (P55055 whole entry, looked up, the tested form may be a part): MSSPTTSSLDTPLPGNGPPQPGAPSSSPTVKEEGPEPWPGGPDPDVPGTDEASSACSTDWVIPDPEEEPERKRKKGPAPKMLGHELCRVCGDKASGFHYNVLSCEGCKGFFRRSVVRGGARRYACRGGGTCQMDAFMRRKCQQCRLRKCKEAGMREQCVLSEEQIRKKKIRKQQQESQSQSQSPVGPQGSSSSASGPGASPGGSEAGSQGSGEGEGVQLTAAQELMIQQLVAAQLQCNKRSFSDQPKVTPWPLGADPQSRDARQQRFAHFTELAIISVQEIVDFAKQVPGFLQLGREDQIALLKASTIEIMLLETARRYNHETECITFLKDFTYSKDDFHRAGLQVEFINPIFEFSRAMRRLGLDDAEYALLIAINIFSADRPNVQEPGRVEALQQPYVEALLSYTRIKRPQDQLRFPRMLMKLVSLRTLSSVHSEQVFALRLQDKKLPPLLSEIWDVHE
hcDAF12 conf: confirmation of H. contortus DAF-12 agonists; 3,400 tested, 61% active; shares compounds with hcDAF-12 act; HEK293 hcDAF-12 lit1-tk-luc reporter, luminescence; % of Δ7-dafachronic acid response; activation, % at 6.8 µM;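 active means mean activation across triplicate tests above the threshold derived from the earlier primary screen, cut at about 5.5% in these data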
hgDAF12 ag: confirmation of H. glycines DAF-12 agonists; shares compounds with hgDAF12 agonist; HEK293 GAL4-hgDAF12 luciferase reporter, agonist mode; percent of butyrate response; activation, % at 6.8 µM; 3,300 tested, 80% active; AID 743050;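 active means mean activation over triplicate wells above the hit cutoff derived from the earlier primary screen, cut at about 11% in these data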
LXRb DAF12 ctr: activates human LXR-beta, counter-screen for DAF-12 agonists; 3,300 tested, under 10 active; HEK293 Gal4-LXR luciferase reporter, 24 h; AID 743051; activation, % at 6.8 µM; shares compounds with hgDAF12 agonist;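 active means mean activation of the triplicate above a set limit carried over from the primary screen, none filed active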
Of the large screens only hits and unclear results are named; the others gave an inactive call (follow-up assays come after a bar, where shown).

C[C@H]1CN(C(=O)OC(C)(C)C)CCN1c1ccc(Br)c(C#N)c1	none (no result: PolyA inhibitor, DAX1 inh-2)
Cc1c(C(=O)N2CCN(C(=O)c3ccccc3)CC2)oc2ccc(F)cc12	none (no result: PolyA inhibitor)
Cc1cc(C)n(Cc2ccccc2)c(=O)c1S(=O)(=O)c1ccccc1	none
CCn1c(/C=C/c2ccccc2)nc2ccccc21	hcDAF-12 act 11, hgDAF12 agonist 15, ssDAF-12 act 1.4, DAX1 inh-1 3.9 | LXR ag inactive | hcDAF12 conf 12 | hgDAF12 ag 17 | LXRb DAF12 ctr inactive
Cc1ccc(-c2nc3cc(N)ccc3o2)cc1Br	hcDAF-12 act 6.7, hgDAF12 agonist 15 | LXR ag inactive | hcDAF12 conf 8.0 | hgDAF12 ag 19 | LXRb DAF12 ctr inactive
Cc1ccc2oc(-c3ccccc3)c(C(=O)O)c(=O)c2c1	hcDAF-12 act 6.7, hgDAF12 agonist 18 | LXR ag inactive | hcDAF12 conf 6.1 | hgDAF12 ag 18 | LXRb DAF12 ctr inactive
C#CCNC(=O)C[C@H]1C[C@@]2(C(=O)OC)C(=C[C@H](C(C)(C)C)O[C@@H]2C)N(Cc2ccccc2)C1=O	none (no result: PolyA inhibitor, DAX1 inh-2)
O=C(CCc1nnc(Cc2c[nH]c3ccccc23)o1)NCCC1CCCCO1 (centres undefined)	hcDAF-12 act 6.8 (no result: PolyA inhibitor) | LXR ag inactive | hcDAF12 conf inactive
Cc1cccc(NC(=O)CN2C(=O)N/C(=C/c3cc(C)n(-c4ccncc4)c3C)C2=O)c1	none
CCOC(=O)CC[C@@]1(C(=O)OCC)C[C@@H](CC(=O)NCC23CC4CC(CC(C4)C2)C3)C(=O)N2CCCC=C21	none (no result: PolyA inhibitor, DAX1 inh-2)
CCC(=O)c1ccc(OCc2ccc(C(=O)OC)cc2)c(OC)c1	none
O=C(CNc1ccc2ccccc2c1)N/N=C/c1ccncc1	hcDAF-12 act 8.0 | LXR ag inactive | hcDAF12 conf inactive
O=C(Nc1ccccc1)Nc1scc2c1c(=O)oc1ccccc12	none (no result: DAX1 inh-2)
CC(=O)N1c2cc(S(=O)(=O)Nc3c(C)n(C)n(-c4ccccc4)c3=O)c(Br)cc2CC1C (centres undefined)	none (no result: PolyA inhibitor, DAX1 inh-2)
CSc1ccc(/C=N/NC(=O)c2ccc(C)c(C)c2)cc1	none
Cc1ccc(N/C=C(/C#N)c2ccsc2)cc1C	hcDAF-12 act 7.2, hgDAF12 agonist 15, ssDAF-12 act 1.5 | LXR ag inactive | hcDAF12 conf 8.1 | hgDAF12 ag 22 | LXRb DAF12 ctr inactive
Cc1ccc2ccc(C3C(=O)c4ccccc4C3=O)nc2c1	hcDAF-12 act 14.9, hgDAF12 agonist 14.1, ssDAF-12 act 1.8 | LXR ag inactive | hcDAF12 conf 19.0
COc1cc(Nc2cc(C)n(-c3ccc(Cl)c(OC)c3)c(=O)c2)ccc1Cl	none (no result: PolyA inhibitor, DAX1 inh-2)
CCOc1ccc(NC(=O)CSc2nc3c([nH]c4ccccc43)c(=O)n2C)cc1	hcDAF-12 act 9.8 | LXR ag inactive | hcDAF12 conf 6.2
Cc1cc(NC(=O)Nc2ccccc2F)ccc1Br	hcDAF-12 act 7.1, hgDAF12 agonist 21 | LXR ag inactive | hcDAF12 conf 6.3 | hgDAF12 ag 18 | LXRb DAF12 ctr inactive
Fc1ccccc1OCCSc1nnnn1-c1ccccc1	hcDAF-12 act 8.1, hgDAF12 agonist 13 | LXR ag inactive | hcDAF12 conf 7.7 | hgDAF12 ag 18 | LXRb DAF12 ctr inactive
Clc1nc2ccccc2cc1/C=N/Nc1nc2ccccc2[nH]1	hcDAF-12 act 9.3, hgDAF12 agonist 14, ssDAF-12 act 1.7 | LXR ag inactive | hcDAF12 conf 14 | hgDAF12 ag 17 | LXRb DAF12 ctr inactive
O=C(NCCc1c[nH]c2ccccc12)c1ccc2c(c1)OCO2	hcDAF-12 act 11, hgDAF12 agonist 15, ssDAF-12 act 1.3 | LXR ag inactive | hcDAF12 conf 9.8 | hgDAF12 ag 18 | LXRb DAF12 ctr inactive
CCOc1ccc(-c2cc(C(=O)NN)[nH]n2)cc1	hcDAF-12 act 6.8, hgDAF12 agonist 16 | LXR ag inactive | hcDAF12 conf inactive | hgDAF12 ag inactive | LXRb DAF12 ctr inactive
O=C(/C=C/Nc1ccccc1)c1ccc(Cl)cc1Cl	hcDAF-12 act 8.0, hgDAF12 agonist 15, ssDAF-12 act 1.1 | LXR ag inactive | hcDAF12 conf inactive | hgDAF12 ag 26 | LXRb DAF12 ctr inactive
C[C@H]1O[C@H](C2CCCC2)CC2=C1C(=O)OC(C)(C)O2	none (no result: PolyA inhibitor, DAX1 inh-2)
Oc1[nH]c2ccccc2c1N=Nc1ccccc1F	hcDAF-12 act 12, hgDAF12 agonist 16 | LXR ag inactive | hcDAF12 conf 14 | hgDAF12 ag 21 | LXRb DAF12 ctr inactive
O=C(O)C(=O)/C(=C\c1ccsc1)c1ccc2ccccc2n1	hcDAF-12 act 23, hgDAF12 agonist 16, ssDAF-12 act 3.2 | LXR ag inactive | hcDAF12 conf 14 | hgDAF12 ag 20 | LXRb DAF12 ctr inactive
C/C(=C\COc1ccc2ccc(=O)oc2c1)CC[C@@H](O)C(C)(C)O	none (no result: PolyA inhibitor)
CN(CC(=O)Nc1ccccc1Cl)C(=O)CSc1nc2ccccc2s1	none
Cc1nc(-c2ccc3c(c2)OCCCO3)cs1	hcDAF-12 act 6.6, hgDAF12 agonist 13 | LXR ag inactive | hcDAF12 conf inactive | hgDAF12 ag 18 | LXRb DAF12 ctr inactive
Cc1ccccc1C(=O)N[C@H](C(=O)N1CCC[C@H]1C(=O)NC1CCCC1)C1CCCCC1	none (no result: PolyA inhibitor, DAX1 inh-2)
O=C(C1CCC1)N1CCc2cc(S(=O)(=O)N3CCN(c4ccccc4F)CC3)ccc21	none (no result: PolyA inhibitor, DAX1 inh-2)
COC(=O)c1ccc2nc(-c3cccc(Cl)c3)c(Cc3ccsc3)n2c1	none (no result: PolyA inhibitor, DAX1 inh-2)
COc1ccc(CNC(=O)C2CC(c3ccc(OC)cc3)=NO2)cc1 (centres undefined)	none
c1ccc([C@H]2CN3C(=N2)Sc2ccccc23)cc1	hcDAF-12 act 13, hgDAF12 agonist 16, ssDAF-12 act 2.5 (no result: PolyA inhibitor) | LXR ag inactive | hcDAF12 conf 15 | hgDAF12 ag 24 | LXRb DAF12 ctr inactive
